Compound activity as filed in PubChem BioAssay.
KDM4E inh: inhibitors of human JMJD2E histone demethylase; B2RXH2; JMJD2E catalytic domain, FDH-coupled NADH fluorescence (FDH is formaldehyde dehydrogenase); Potency, µM (top dose mostly 57.1 µM), without a hit: at the top dose activity change, negative = inhibition, most hits filed as inhibitors; 1.6% of 230,000 active; active means well fitted inhibition curve with a large enough effect, not every such curve was filed as active; inconclusive means small, poorly fitted or top-dose-only effect, or another doubt; inactive means no such curve, though single readings can be large or run the other way;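 further: potency means the concentration at half of the fitted maximal effect; 0% = wells with enzyme and -100% = buffer wells without enzyme; nearly all actives have a fitted effect of over 50% in size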
Tau ThT inhib: inhibitors of human tau fibril formation, thioflavin T binding; AID 1460; Potency, µM (series often up to 57.4 µM), for the others: top-dose activity, negative = inhibition, most hits filed as inhibitors; recombinant tau K18 P301L, heparin-induced fibrillization, ThT fluorescence; P10636; 2.1% of 270,000 active; active means well fitted curve in the direction sought with a large enough effect; inconclusive means small, poorly fitted or top-dose-only effect, or another doubt; inactive means no such curve, though single readings can be large; an effect the other way counts as inactive or inconclusive; further: potency means the concentration at half of the fitted maximal effect; on the % scale 0 is the no-effect control and ±100 the full control effect; nearly all actives have a fitted effect of over 55% in size
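K18 P301L tau (15 uM + 0.24 uM Alexa 594-tagged), heparin 20 uM, NaOAc pH 7, 6 h 37 C; ThT 30 uM, 1 h RT, ex 450/em 510 nm.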
Tau fibril FP: inhibitors of human tau fibril formation; P10636; K18 P301L tau heparin fibrillization, Alexa594 FP, 6 h; Potency, µM (doses to about 57.7 µM), for the others: at the top dose activity, negative = inhibition, usual class: inhibitors; 0.39% of 280,000 active; AID 1468; active means well fitted curve in the direction sought with a large enough effect; inconclusive means small, poorly fitted or top-dose-only effect, or another doubt; inactive means no such curve, though single readings can be large; an effect the other way counts as inactive or inconclusive; further: potency means the concentration at half of the fitted maximal effect; on the % scale 0 is the no-effect control and ±100 the full control effect; nearly all actives have a fitted effect of over 55% in size
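Quantitative HTS format: compounds meet 15 uM recombinant K18 P301L tau and Alexa 594-tau tracer in 100 mM sodium acetate pH 7; 20 uM heparin triggers fibrillization at 37 C over 6 hr; FP gives the signal.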
FBPA coupling cs: coupling enzyme interference in Giardia aldolase counter-screen. coupling enzyme system counterscreen, AmpLite Red fluorescence. activity change, negative = inhibition, % at 58.2 µM, hits read low. 0.67% of 290,000 active. AID 2472; in the data active means activity change below about -30%; further: on the % scale 0 is the no-effect control and ±100 the full control effect
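Fluorescence at 525 nm excitation and 598 nm emission measured inhibition of the coupled detection system without aldolase. Compounds (at 57.5 uM final) were preincubated 10 min at room temperature with coupling enzyme reagent before a 20 min substrate/AmpLite Red step.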
Tau fluor cs: counter-screen for tau fibril formation inhibitors. tau K18 P301L Alexa594 fluorescence, heparin fibrillization. Potency, µM (titrated, usually from 57.7 µM), for inactives: at the top dose activity change, negative = decrease. 0.93% of 280,000 active. AID 1463; active means well fitted curve in the direction sought with a large enough effect; inconclusive means small, poorly fitted or top-dose-only effect, or another doubt; inactive means no such curve, though single readings can be large; an effect the other way counts as inactive or inconclusive; further: potency means the concentration at half of the fitted maximal effect; on the % scale 0 is the no-effect control and ±100 the full control effect; nearly all actives have a fitted effect of over 55% in size
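Human tau K18 P301L (15 uM unlabeled, 0.24 uM Alexa 594-labeled) in 100 mM sodium acetate pH 7 with 20 uM heparin, 6 hr at 37 C. ThT 30 uM added, 1 hr ambient; Alexa 594 FP and total fluorescence read at 555/632 nm.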
Casp1 catalase: inhibits human caspase-1 in catalase buffer, redox counter-screen. shares compounds with FBPA coupling cs. caspase-1 Ac-WEHD-AFC fluorescence rate, catalase buffer. Potency, µM (top dose mostly 57.5 µM), without a hit: at the highest dose activity change, negative = inhibition, usual class: inhibitors. 30 tested, under 10 active. AID 888
Casp1 confirm: blocks human caspase-1 activity in concentration-response | shares compounds with FBPA coupling cs | purified caspase-1, fluorogenic substrate cleavage | Potency, µM (top dose mostly 57.5 µM), inactives show at the top dose activity change, negative = inhibition, hits mostly inhibitors | 20% of 60 active | AID 896
Casp7 confirm: blocks human caspase-7 activity in concentration-response; shares compounds with FBPA coupling cs; recombinant caspase-7, fluorogenic substrate cleavage; Potency, µM (highest dose often 57.5 µM), for the others: at the highest dose activity change, negative = inhibition, most hits filed as inhibitors; 60 tested, under 10 active; active means well fitted inhibition curve with a large enough effect in the main read-out, with a control signal flat, not every such curve was filed as active; inconclusive means small, poorly fitted or top-dose-only effect, or a change in a side signal; inactive means no such curve, though single readings can be large or run the other way
CASP7 redox cys: inhibits caspase-7 in cysteine buffer, redox counter-screen | shares compounds with FBPA coupling cs | 60 tested, under 10 active | caspase-7 enzyme with cysteine, fluorogenic substrate, redox counterscreen | Potency, µM (doses to about 57.5 µM), without a hit: top-dose activity change, negative = inhibition, hits mostly inhibitors
Casp7 catalase: inhibits caspase-7 in catalase buffer, redox counter-screen; shares compounds with FBPA coupling cs; Caspase-7 Ac-DEVD-AFC fluorescence rate, catalase buffer; Potency, µM (titrated, usually from 57.5 µM), for inactives: at the top dose activity, negative = inhibition, usual class: inhibitors; 30 tested, under 10 active; AID 909
CASP1 redox cys: inhibits caspase-1 in cysteine buffer, redox counter-screen; shares compounds with FBPA coupling cs; recombinant caspase-1, fluorogenic substrate, cysteine buffer; Potency, µM (doses to about 57.5 µM), for the others: at the highest dose activity change, negative = inhibition, hits mostly inhibitors; 60 tested, under 10 active; AID 929
* hit, by the source's call; u = inconclusive; x = no result given; [ ] = remark or other dose. Most compounds without a hit are left out; they make up all but 3% or so of the library. Unless noted, the call rests on the fitted dose curve; in most records, active means well fitted inhibition curve with a large enough effect in the main read-out, with a control signal flat; inconclusive means small, poorly fitted or top-dose-only effect, or a change in a side signal; inactive means no such curve, though single readings can be large or run the other way.

SMILES	KDM4E inh	Tau ThT inhib	Tau fibril FP	FBPA coupling cs	Tau fluor cs	Casp1 catalase	Casp1 confirm	Casp7 confirm	CASP7 redox cys	Casp7 catalase	CASP1 redox cys
COc1cc(CN2CCNC(=O)C2CC(=O)N2CCCCO2)cc(OC)c1 (stereo unspecified)	-3.1%	-8.7%	-2.5%	0.7	-15.7%	x	x	x	x	x	x
CCc1ccc(-n2c(=O)c3sc4ccccc4c3n(CC(=O)N3CCCC3)c2=O)cc1	x	-9.3%	-3.8%	x	-11.4%	x	x	x	x	x	x
CN(C)CCCOc1c2ccccc2n(Cc2ccccc2)[n+]1[O-]	x	x	x	-0.7	x	x	x	x	x	x	x
O=C(Nc1ccccc1F)c1cnc(N2CCCCC2)c2ccccc12	x	-10.0%	4.3%	x	-5.3%	x	x	x	x	x	x
COc1cc(N[C@@H](C)CCCN)c2ncccc2c1	u	x	x	-33.5*	x	x	-41.6%	-19.7%	-7.4%	x	-5.0%
NCC(O)COc1cccc2ccccc12 (stereo unspecified)	x	-5.8%	-6.0%	x	-10.2%	x	x	x	x	x	x
O=c1cnnc(SCCc2ccccc2)[nH]1	-2.8%	-14.0%	u	11.1	-7.8%	3.9%	-5.9%	-2.1%	-6.0%	2.0%	4.7%
Cc1ccc(NC(=O)N2CCC(c3nc4c(nnn4Cc4cccc(Cl)c4)c(=O)[nH]3)CC2)cc1	-4.7%	-9.3%	0.9%	0.8	-18.1%	x	-10.2%	u	u	x	3.5%
O=C1Cc2ccccc2C(=O)N1CCc1ccccc1	-2.7%	-10.1%	u	-47.4*	-16.6%	x	6.31µM*	10µM*	-2.9%	x	-1.4%
Cc1ccc(OC(=O)Nc2ccccc2)cc1	5.7%	-2.6%	3.2%	-0.4	2.4%	x	x	x	x	x	x
CC1=C(C(=O)Nc2cc(-c3cccc(F)c3)[nH]n2)C2(CCCCC2)OC1=O	-3.2%	-17.0%	6.5%	-2.3	u	-2.1%	-8.4%	-35.2%	-38.2%	-11.1%	2.5%
[C-]1=CC=CC1.[C-]1=CC=CC1.[Cl-].[Cl-].[Ti+4]	x	x	x	x	x	x	u	-36.2%	-33.2%	x	-13.6%
C=CCNC(=O)N1CCc2[nH]c3ccc(F)cc3c2C1	x	x	x	0.1	x	x	x	x	x	x	x
CC1CC=CC2C1C(=O)N(Cc1ccccc1)C2c1ccc(F)c(Br)c1 (stereo unspecified)	x	x	x	0.2	x	x	x	x	x	x	x
O=C1OCCN1C(=O)[C@H]1[C@H](c2ccc(F)cc2)C(c2ccccc2)=NN1c1ccccc1	x	-8.0%[81.4 µM]	-6.9%[81.3 µM]	-5.9	u	x	x	x	x	x	x
CCCCCCC(=O)N1CCC(c2nc3c(nnn3Cc3ccccc3Cl)c(=O)[nH]2)CC1	3.4%	-13.2%	-2.8%	-3.0	-6.8%	x	-14.2%	3.98µM*	5.01µM*	x	2.0%
COc1ccc(Br)cc1CNc1ccc(O)cc1	u	12.6µM*	25.1µM*	-62.8*	u	1.1%	-2.5%	-0.9%	2.7%	-4.6%	7.6%
Cc1ccc(N2C(=O)[C@@H]3[C@H](C2=O)C2c4ccccc4C=CN2[C@@H]3C(=O)c2ccco2)cc1 (stereo partly specified)	-3.2%	25.1µM*	u	-40.8*	-21.7%	x	25.1µM*	-94.3%	-6.9%	x	u
Cc1ccsc1C=Nc1ccc(O)cc1	3.2%	3.55µM*	11.2µM*	-49.7*	u	-0.7%	-11.4%	-2.9%	-1.5%	-5.5%	3.2%
c1ccc2oc(CCc3nc4ccccc4o3)nc2c1	-0.7%	u	-0.1%	3.8	-3.6%	x	x	x	x	x	x
Cc1ccc(N2C(=O)[C@@H]3[C@H](C2=O)C2c4ccccc4C=CN2[C@@H]3C(=O)c2ccco2)c(C)c1 (stereo partly specified)	u	25.1µM*	u	-42.2*	-26.5%	31.6µM*	25.1µM*	u	-5.9%	-28.7%	-17.3%
Cc1ccc(NC(=O)c2cc(CN3CCOCC3)on2)cc1Cl	x	1.6%	-5.3%	x	5.3%	x	x	x	x	x	x
O=C(Nc1ccc2c(c1)OCO2)C1CCCN(c2nc3ccccc3s2)C1 (stereo unspecified)	-1.4%	u	u	-7.3	u	0.6%	-8.8%	-7.0%	-4.0%	-6.4%	6.8%
COc1ccc(Cn2c(=O)[nH]c3cc(C(=O)N4CCN(Cc5ccccc5)CC4)ccc3c2=O)cc1	-0.9%	-21.7%	-8.3%	3.9	-25.6%	-3.1%	-8.0%	u	u	u	3.9%
COc1ccc(CNc2nc(-c3ccc(C(=O)N(C)C)cc3)nc3ccccc23)c(OC)c1	u	-3.0%	5.6%	-13.0	-25.3%	x	x	x	x	x	x
SMILES	KDM4E inh	Tau ThT inhib	Tau fibril FP	FBPA coupling cs	Tau fluor cs	Casp1 catalase	Casp1 confirm	Casp7 confirm	CASP7 redox cys	Casp7 catalase	CASP1 redox cys
CCc1ccc(CNc2ccc(O)cc2)cc1	1.8%	3.16µM*	7.08µM*	-58.2*	u	x	-4.5%	-3.1%	-4.1%	x	8.6%
O=C(c1ccc(Cl)c(Cl)c1)N(Cc1ccco1)c1ccc(O)cc1	-3.8%	-9.8%	-10.3%	6.5	-25.9%	-10.1%	-2.6%	u	u	31.6µM*	8.2%
Cc1cccc(N2CCN(C(=O)c3cccn4c(=O)c5cc(Cl)ccc5nc34)CC2C)c1 (stereo unspecified)	x	-13.9%	4.8%	x	-28.9%	x	x	x	x	x	x
C=CCCn1c(Cl)c(C#N)sc1=O	x	x	x	-2.4	x	x	x	x	x	x	x
COc1ccc2c(c1)C(=O)N(c1ccccc1OC)C(=O)C2	2.0%	-11.9%	-4.4%	-10.8	-8.3%	u	u	-12.0%	-7.5%	-12.2%	u
Brc1ccc2c(c1)OCCOCCOc1cc(Br)ccc1OCCOCCOCCO2	5.0%	u	-9.8%	-0.8	-14.4%	x	x	x	x	x	x
CC1=CC2=NC(=O)/C(=C\c3cc(C)n(-c4ccccc4)c3C)C(=N)N2O1	-186.2%	u	-8.8%	-0.3	-15.6%	x	x	x	x	x	x
